Compound activity deposited in PubChem by National Center for Advancing Translational Sciences (NCATS).
The list is not random: actives were taken first. Their share in the collection is about 2.8%.
IP6K1 inh: IP6K1 kinase inhibition | IP6K1 kinase, ADP-Glo luminescence, 2 h; stronger effect = lower value | activity change, % (series mostly up to about 58 µM) | hit rate 0.81% among 140,000; in the data active = activity change below about -25%
Target sequence (Q92551 whole entry, looked up): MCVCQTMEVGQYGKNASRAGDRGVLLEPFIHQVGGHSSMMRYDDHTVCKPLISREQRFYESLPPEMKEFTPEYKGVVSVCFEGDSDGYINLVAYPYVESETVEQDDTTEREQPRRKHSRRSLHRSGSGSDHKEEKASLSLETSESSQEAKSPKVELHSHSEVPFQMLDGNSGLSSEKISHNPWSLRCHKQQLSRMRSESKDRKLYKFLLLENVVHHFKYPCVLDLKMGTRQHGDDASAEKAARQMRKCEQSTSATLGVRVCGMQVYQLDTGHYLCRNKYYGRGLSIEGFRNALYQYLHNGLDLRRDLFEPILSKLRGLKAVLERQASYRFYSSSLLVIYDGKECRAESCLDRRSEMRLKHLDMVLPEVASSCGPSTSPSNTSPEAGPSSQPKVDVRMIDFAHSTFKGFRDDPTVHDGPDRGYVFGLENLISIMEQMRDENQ
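ADP-Glo luminescence measures ADP made by human IP6K1 during a 2 h RT reaction with ATP/IP6 (mix at 1.3 mM/130 uM); top library doses 57.5 and 19.1 uM final.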
KDM5B inhibitor: inhibitors of human KDM5B histone demethylase | Potency, µM (doses to about 57.7 µM), usual class: inhibitors | Q9UGL1 | hit rate 2.6% among 220,000 | KDM5B demethylase, FDH-coupled NADH fluorescence (FDH is formaldehyde dehydrogenase); also: nearly all actives have a fitted effect of over 70% in size
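Measured: NADH fluorescence change, 30 min, RT. System: KDM5BΔAP 200 nM final, H3K4me3 peptide, α-KG, Fe(II), ascorbate, NAD⁺ plus FDH, pH 7.5 HEPES. Compounds: titrated, 10 min pre-incubation with enzyme.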
Numbers stand for hits; 0 = inactive; ? = inconclusive; - = no result shown.

SMILES	IP6K1 inh	KDM5B inhibitor
Cc1ccc(C(=O)N2CCN(c3nnc4ccccn34)CC2)cc1C	0	25.1µM
Cc1c(C)n(Cc2ccccc2)c2ccc(C(=O)NCc3ccc(OC(C)C)cc3)cc12	0	?
COc1ccc(-c2onc(C)c2C(=O)NCCSCc2ccco2)cc1	0	22µM
COCCOc1cc(-c2noc([C@@H]3CCCN3Cc3ccc(NC(C)=O)cc3)n2)ccn1	0	0
Cc1cc(F)ccc1NCc1ccccc1C#N	-	0
CNC(=O)c1cccc(-c2cnc(Nc3ccncc3)c3c2CCO3)c1	0	0
CCc1noc(-c2ccn3c(CNC(=O)c4ccc(F)cc4Cl)nnc3c2)n1	0	0
COC(=O)[C@@H]1Cc2c([nH]c3ccccc23)[C@H]2C[C@H](NCCNC(C)=O)C[C@@H](c3ccc(C(F)(F)F)cc3)N21	0	10µM
O=C(Cc1c[nH]c2ncc(-c3ccccc3Oc3ccccc3)cc12)N1CCOCC1	0	?
Cn1cnnc1CC1CCN(C(=O)CCc2nc3ccccc3[nH]c2=O)CC1	0	25µM
COc1cc(-c2cc3c(nc2-c2ccccc2)nc(C(=O)NCCN(C)C)n3C)ccn1	0	0
CCOCCNC(=O)c1c(C)noc1-c1ccc(OC)cc1	0	0
CCCC(=O)c1ccc(O)cc1	-	0
COc1ccc(NC(=O)c2ccc(N3CCCN(Cc4ccccc4C)C3=O)cc2)cc1	-	0
CCC(C)NC(=O)Cn1nc(C)c2sc(-c3ccccc3)nc2c1=O (configuration not stated)	0	8.9µM
COc1cc(NC(=O)CC2C(=O)OCCN2Cc2ccccc2)cc(OC)c1 (configuration not stated)	0	0
Cn1cnc2cc(-c3ccc(F)cc3)cc(C(=O)NCCc3ccccn3)c21	0	28µM
O=C(NC1CCN(c2nccc(Nc3ccccc3Cl)n2)CC1)c1ccccc1Cl	0	-
O=C(C1CCCC1)N1Cc2ccccc2CC2(CCN(CC3CCNC3)C2)C1 (configuration not stated)	0	?
Cc1nc2ccccc2nc1SCC(=O)N1CCCC(C)C1 (configuration not stated)	-	0
CC1C=CC(C)N1c1ncnc2c1CN(C1CCNC1)C(=O)CN2C (configuration not stated)	0	89µM
Cn1cc(-c2cnc3[nH]cc(CC(=O)Nc4cccc(OC(F)(F)F)c4)c3c2)cn1	0	?
CCc1ccccc1NC(=O)c1cc2c(s1)CN(C(C)C)C2	0	7.1µM
COc1ccc(-c2cc(C(=O)NCc3ccc4c(c3)OCO4)c3cnn(C)c3n2)cc1	0	-
O=C(c1ccc(N2CCOCC2)nc1)N1CCC(Cn2cccn2)CC1	0	?
SMILES	IP6K1 inh	KDM5B inhibitor
CCn1ncc(Br)c1C(=O)Nn1c(C)nc2sc3c(c2c1=O)CCC(C)C3 (configuration not stated)	-	0
O=C(CN(CC1CC1)C1CC1)NC(=O)NCc1ccco1	-	0
COc1cccc(Nc2ncc(-c3cccnc3)c3c2OCC3)c1	0	31.6µM
COc1ccccc1-c1onc(C)c1C(=O)NCCc1ccc(F)cc1	0	?
Cn1cnc2cc(-c3ccc(F)cc3)cc(C(=O)NCCCn3ccnc3)c21	0	40µM
CSc1ccc(NC(=O)N2CCc3nc4cc(-c5ccccc5)[nH]n4c(=O)c3C2)cc1	0	25µM
O=C(Nc1ccc(F)cc1)c1cnn2ncccc12	0	?
COc1cccc(CCNC(=O)c2c(C)noc2-c2ccco2)c1	0	0
Cn1c(SCC(=O)N2CCCC2)nc2ccsc2c1=O	-	0
Cc1cc(C[C@@H]2COC[C@@H]2NC(=O)CN2CCN(c3ncccn3)CC2)on1	0	?
COc1ccc(CCNC(=O)c2cc(-c3ccccc3OC)c3nncn3n2)cc1	0	-
O=C(/C(C=Nc1ccccc1Cl)=C(/O)c1ccco1)C(F)(F)F	-	0
COc1ccc2cc(C(=O)N3CCC(Cc4ccc(C(=O)NC5CC5)cc4)CC3)[nH]c2c1	0	35µM
COc1ccccc1-c1cccc(CN2CCCC(C(=O)NCC(F)(F)F)C2)c1 (configuration not stated)	0	-
Fc1ccc2nc([C@H]3CCN(Cc4ncc[nH]4)C3)[nH]c2c1	0	28µM
O=C(NCCCn1ccnc1)c1c(F)cccc1F	-	0
Cc1ccc(-c2cc(C(=O)NCc3ccc(C(F)(F)F)cc3)c3cnn(C)c3n2)c(C)c1	0	-
Cc1cc(-c2cc3c(nc2-c2ccccc2)nc(C(=O)NC2CCN(C)CC2)n3C)ccn1	0	31.6µM
O=C(O)Cn1ccc2cc(OCc3cccc(-c4ccc(F)c(Cl)c4)c3)cnc21	0	39.8µM
